Results as given in ChEMBL document CHEMBL1157539, “Thousands of chemical starting points for antimalarial lead identification” (Nature, 2010).

Legend:
Assay type in all cases: functional
Plasmodium falciparum [1] = assay: GSK_TCMDC: Inhibition of Plasmodium falciparum 3D7 in whole red blood cells, using parasite LDH activity as an index of growth. Test compounds present at 2uM
Plasmodium falciparum [2] = assay: GSK_TCMDC: Inhibition of Plasmodium falciparum Dd2 in whole red blood cells, using parasite LDH activity as an index of growth. Test compounds present at 2uM
HepG2 = assay: GSK_TCMDC: Percent inhibition of human HepG2 cell line. Test compounds present at 10uM.

Row | SMILES | Inhibition (Plasmodium falciparum [1]) | Inhibition (Plasmodium falciparum [2]) | Inhibition (HepG2)
1 | CCCCN(C(=O)c1ccccc1C)c1nnc(-c2ccccc2C)s1 | 92% | 94% | 10%
2 | Br.NCC(=O)NC12CC3CC(CC(C3)C1)C2 | 87% | 0% | 15%
3 | CO/C(=C\C=C\c1cc2cc(Cl)c(Cl)cc2[nH]1)C(=O)NC1CCN(CCCc2ccccc2)CC1 | 93% | 75% | 59%
4 | Cc1cc(Cl)ccc1OC(C)C(=O)N1CCc2ccccc21 (stereo not drawn) | 94% | 78% | 8%
5 | C=CCOC(=O)O[C@@H]1[C@@H](OC(=O)OCC=C)[C@@H](OC)O[C@H](COC(c2ccccc2)(c2ccccc2)c2ccccc2)[C@H]1OC(=O)OCC=C | 95% | 96% | 5%
6 | O=C(C=Cc1ccc(F)cc1)N1CCN(S(=O)(=O)c2ccc(Cl)cc2)CC1 | 91% | 93% | 10%
7 | O=C(NC1CCCCCC1)C1CCCN(C(=O)c2ccc(O)c(-c3ccc(Cl)c(Cl)c3)c2)C1 (stereo not drawn) | 98% | 21% | 5%
8 | Cc1ccc(/C=C/C(=O)NC2CCC(N3CCC(c4ccccc4C)CC3)CC2)cc1C (stereo not drawn) | 100% | 43% | 12%
9 | Cc1nn(-c2ccccc2)c2sc(C(=O)N(CCCN(C)C)c3nc(-c4ccccc4)cs3)cc12.Cl | 95% | 36% | 99%
10 | Cc1ccc(-c2nc3cc(NC(=O)c4ccc([N+](=O)[O-])o4)ccc3o2)cc1Cl | 100% | 97% | 24%
11 | CCN(CC)CCN(Cc1ccc(-c2ccc(C(F)(F)F)cc2)cc1)C(=O)Cn1c(CCc2c(F)cc(F)cc2F)nc(=O)c2ccccc21.O=C(O)C(O)C(O)C(=O)O | 89% | 26% | 39%
